# Laboratory results taken from PubChem BioAssay (NCATS).
# Records with an inconclusive call do not appear. Entries that show only a call come without a potency. Calls of active or inactive are those of the source. Unless noted, the call rests on the fitted dose curve; in most records, active means well fitted curve in the direction sought with a large enough effect; inconclusive means small, poorly fitted or top-dose-only effect, or another doubt; inactive means no such curve, though single readings can be large; an effect the other way counts as inactive or inconclusive.
# How the values were obtained:
# [1] = Cytotoxicity counterscreen for inhibitors of SARS-CoV-2 cell entry (AID 1645845; calls by dose curve; further: nearly all actives have a fitted effect of over 50% in size; further: potency means the concentration at half of the fitted maximal effect)
# Procedure, shortened: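 HEK293-ACE2 cells (Expi293F stably expressing human ACE2) seeded overnight, then compound for 1 h plus 48 h at 37C. Viability as ATP content by luminescence; normalized to wells with cells and media-only wells.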
# [2] = Primary qHTS for inhibitors of La Crosse Virus (LACV) - induced cell death in SH-SY5Y cells (AID 1508616);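 further: top concentration of the series differs between compounds; higher means more rescue of cells from virus-induced death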
# Procedure, shortened: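 Protection against LACV-induced cell death is scored in SH-SY5Y cells exposed to compounds and virus (0.01 MOI) for 6 days. Data normalized to virus-infected DMSO wells and virus-free DMSO wells.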
# [3] = target: Calcium and integrin-binding protein 1 (Homo sapiens) (UniProt Q99828); experiment: Primary qHTS for Identification of Calcium Integrin Binding Protein 1 (CIB1) Competitor (AID 1508620);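 further: GST tagged CIB1 binding a fluorescein labelled alphaIIb integrin peptide tracer; top concentration of the series differs between compounds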
# Chain of Calcium and integrin-binding protein 1 (Homo sapiens) (Q99828 whole entry, looked up): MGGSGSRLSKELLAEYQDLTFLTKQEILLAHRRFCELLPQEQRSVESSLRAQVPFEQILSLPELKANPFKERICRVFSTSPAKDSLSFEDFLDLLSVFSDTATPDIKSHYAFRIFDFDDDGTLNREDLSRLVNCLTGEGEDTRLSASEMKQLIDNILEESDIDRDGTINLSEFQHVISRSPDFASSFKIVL
# Procedure, shortened: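 Fluorescence polarization competition: GST-tagged CIB1 (1 uM final) preincubated with compound 15 min at room temperature, then FITC-labelled alphaIIb peptide (100 nM final) added. After 15 min at room temperature, polarization read at Ex 480/Em 540.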
# [4] = Primary qHTS for small molecule stabilizers of the endoplasmic reticulum resident proteome: Secreted ER Calcium Modulated Protein (SERCaMP) assay (AID 1508630)
# Procedure, shortened: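 GLuc-SERCaMP-expressing SH-SY5Y cells, pretreated 16 h with compound, are challenged with thapsigargin to empty ER calcium stores; after 4 h, coelenterazine is added directly to the medium and luminescence is imaged.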
# [5] = A High-Content qHTS Against Drug Library for the Identification of Small Molecules that Inhibit DYT1 Early Onset Primary Dystonia-Associated Cell Pathology (AID 1645839; calls by dose curve; further: series mostly up to about 46 µM)
# Procedure, shortened: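 Flp-In T-REx 293 cells with tetracycline-inducible EGFP-delE hTOR1A (WT EGFP-hTOR1A as reference), 800 cells/well; compound added with tetracycline, 48 h at 37 C. Fixed, permeabilized cells imaged; %pathology (punctate TorsinA) primary, cell count counterscreen.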
# [6] = target: Cytochrome P450 2D6 (Homo sapiens) (UniProt P10635); experiment: Cytochrome P450 family 2 subfamily D member 6 (CYP2D6) small molecule antagonists: luciferase biochemical (cell-free) qHTS assay (AID 1645840; active means well fitted curve in the direction sought with a large enough effect in the repeat runs; an effect the other way counts as inactive or inconclusive; further: nearly all actives have a fitted effect of over 55% in size; further: potency means the concentration at half of the fitted maximal effect)
# Chain of Cytochrome P450 2D6 (Homo sapiens) (P10635 whole entry, looked up): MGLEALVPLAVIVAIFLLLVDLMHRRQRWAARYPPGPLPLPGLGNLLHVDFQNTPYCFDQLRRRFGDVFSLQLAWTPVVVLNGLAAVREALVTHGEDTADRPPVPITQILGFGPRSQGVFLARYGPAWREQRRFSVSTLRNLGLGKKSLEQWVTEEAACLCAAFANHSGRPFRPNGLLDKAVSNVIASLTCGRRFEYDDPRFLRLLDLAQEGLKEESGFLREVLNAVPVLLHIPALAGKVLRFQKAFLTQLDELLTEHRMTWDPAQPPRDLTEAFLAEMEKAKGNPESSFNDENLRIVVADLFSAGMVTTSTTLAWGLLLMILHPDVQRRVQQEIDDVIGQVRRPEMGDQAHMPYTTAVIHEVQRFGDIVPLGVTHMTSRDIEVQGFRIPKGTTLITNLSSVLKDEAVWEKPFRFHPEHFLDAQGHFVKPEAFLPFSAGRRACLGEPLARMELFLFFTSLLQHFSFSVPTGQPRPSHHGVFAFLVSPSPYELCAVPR
# Procedure, shortened: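 P450-Glo luminescent screen: recombinant CYP2D6 enzyme–proluciferin substrate mix preincubated with compound 10 min at room temperature, then NADPH regeneration added for 1 h at room temperature. Detection reagent added for 20 min; luciferin light read as relative luminescence units.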
# [7] = target: Cytochrome P450 2C9 (Homo sapiens) (UniProt P11712); experiment: Cytochrome P450 family 2 subfamily C member 9 (CYP2C9) small molecule antagonists: luciferase biochemical (cell-free) qHTS assay (AID 1645842; active means well fitted curve in the direction sought with a large enough effect in the repeat runs; an effect the other way counts as inactive or inconclusive; further: nearly all actives have a fitted effect of over 55% in size; further: potency means the concentration at half of the fitted maximal effect)
# Chain of Cytochrome P450 2C9 (Homo sapiens) (P11712 whole entry, looked up): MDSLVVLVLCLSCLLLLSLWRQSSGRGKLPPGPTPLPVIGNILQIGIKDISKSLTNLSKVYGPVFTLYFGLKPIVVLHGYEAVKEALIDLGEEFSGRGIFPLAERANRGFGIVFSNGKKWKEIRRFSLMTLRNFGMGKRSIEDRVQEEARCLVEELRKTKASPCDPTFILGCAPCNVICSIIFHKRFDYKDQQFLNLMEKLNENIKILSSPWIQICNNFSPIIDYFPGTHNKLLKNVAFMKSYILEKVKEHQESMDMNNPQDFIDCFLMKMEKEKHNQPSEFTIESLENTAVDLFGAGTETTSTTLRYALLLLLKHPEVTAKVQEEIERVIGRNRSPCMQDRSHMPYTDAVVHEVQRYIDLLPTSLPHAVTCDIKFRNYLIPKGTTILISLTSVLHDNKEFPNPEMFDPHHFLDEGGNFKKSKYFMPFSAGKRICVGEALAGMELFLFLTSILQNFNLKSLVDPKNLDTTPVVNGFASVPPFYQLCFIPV
# Procedure, shortened: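 Luminescence, after 20 min with luciferin detection reagent, reflected CYP2C9 turnover during a 1 h NADPH-driven reaction at 37C. Enzyme-substrate mix contained 0.4% bovine serum albumin and was preincubated with compound 10 min at room temperature.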
# [8] = Confirmatory qHTS to identify inhibitors of SARS-CoV-2 cell entry (AID 1645844; calls by dose curve; further: potency means the concentration at half of the fitted maximal effect; nearly all actives have a fitted effect of over 45% in size)
# Procedure, shortened: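 HEK293-ACE2 cells were pretreated 1 h with compound, then infected with MLV-based pseudoparticles bearing C-terminally truncated Wuhan-Hu-1 spike for 48 h at 37C; luciferase luminescence normalized to spike PP and bald PP wells.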
# [9] = Counterscreen qHTS for small molecule stabilizers of the endoplasmic reticulum resident proteome: GLuc-NoTag assay (AID 1508627);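 further: SH-SY5Y cells given compound then 100 nM thapsigargin to empty ER calcium; series mostly up to about 76 µM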
# Procedure, shortened: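 SH-SY5Y cells stably expressing constitutively secreted GLuc without SERCaMP tag, exposed to compound for 19 hr, then to 100 nM thapsigargin for 4 hr at 37C. Medium luciferase was read by coelenterazine luminescence without lysis.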
# [10] = Confirmatory qHTS for small molecule stabilizers of the endoplasmic reticulum resident proteome: Secreted ER Calcium Modulated Protein (SERCaMP) assay (AID 1508628); further: potency means the concentration at half of the fitted maximal effect; nearly all actives have a fitted effect of over 40% in size
# Procedure, shortened: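 SH-SY5Y cells stably expressing GLuc-SERCaMP, treated 16 h with compound (primary 1.53, 7.67, 38.3 uM; confirmation 11 concentrations, up to 76.6 uM), then 100 nM thapsigargin for 4 h. Secreted Gaussia luciferase in medium read by coelenterazine luminescence.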
smiles,measurement,setting,value
C[C@@H]1CC(=O)NN=C1c1ccc(NN=C(C#N)C#N)cc1,Potency,[1],inactive
COc1ccc(C(=O)c2c(C)n(CCN3CCOCC3)c3ccccc23)cc1,Potency,[2],inactive
same,Potency,[3],inactive
same,outcome,[4],inactive
same,Potency,[5],inactive
same,Potency,[6],12300 nM (active)
same,Potency,[7],5490 nM (active)
Cn1ccc2cc3c(cc21)CCN3C(=O)Nc1cccnc1,Potency,[1],inactive
CCOP(=S)(OCC)Oc1cc(C)nc(C(C)C)n1,Potency,[2],inactive
same,Potency,[3],inactive
same,Potency,[5],inactive
same,Potency,[6],inactive
same,Potency,[7],1950 nM (active)
CO[C@@H](C(=O)N1Cc2[nH]nc(NC(=O)c3ccc(N4CCN(C)CC4)cc3)c2C1)c1ccccc1,Potency,[8],482 nM (active)
same,Potency,[1],inactive
Cn1cnc2c(F)c(Nc3ccc(Br)cc3Cl)c(C(=O)NOCCO)cc21,Potency,[1],inactive
N[C@@H](Cc1cc(I)c(Oc2cc(I)c(O)c(I)c2)c(I)c1)C(=O)O,Potency,[1],inactive
CCCC(C)(COC(N)=O)COC(=O)NC(C)C (configuration not stated),Potency,[2],inactive
same,Potency,[3],inactive
same,outcome,[4],inactive
same,Potency,[5],inactive
same,Potency,[6],inactive
same,Potency,[7],inactive
CCC(=O)C(CC(C)N(C)C)(c1ccccc1)c1ccccc1 (configuration not stated),Potency,[3],inactive
same,Potency,[9],inactive
same,Potency,[10],35500 nM (active)
same,Potency,[6],898 nM (active)
same,Potency,[7],inactive
CNC(=O)N1N=C(c2ccc(N)cc2)c2cc3c(cc2CC1C)OCO3 (configuration not stated),Potency,[3],inactive
same,outcome,[4],inactive
same,Potency,[6],inactive
same,Potency,[7],1510 nM (active)
CO[C@]12CC[C@@]3(C[C@@H]1[C@](C)(O)C(C)(C)C)[C@@H]1Cc4ccc(O)c5c4[C@@]3(CCN1CC1CC1)[C@H]2O5,Potency,[2],inactive
same,Potency,[3],inactive
same,Potency,[6],353 nM (active)
O=c1oc2ccccc2c(O)c1C(CC(O)c1ccc(-c2ccc(Br)cc2)cc1)c1ccccc1 (configuration not stated),Potency,[2],inactive
same,outcome,[4],inactive
same,Potency,[7],4360 nM (active)
CCc1nc(N)nc(N)c1-c1ccc(Cl)cc1,Potency,[1],14100 nM (active)
C[C@@H]1[C@@H](CC(C[C@H]2O[C@@H]3O[C@]4(C)CC[C@@H]5[C@H](C)CC[C@@H]([C@H]2C)[C@@]35OO4)C[S+](=O)([O-])c2ccc(COC(=O)N(C)C)cc2)O[C@@H]2O[C@]3(C)CC[C@H]4[C@H](C)CC[C@@H]1[C@@]24OO3 (some centres not stated),Potency,[3],inactive
same,outcome,[4],inactive
C[C@@H]1[C@@H](C(=O)C[C@H]2O[C@@H]3O[C@]4(C)CC[C@@H]5[C@H](C)CC[C@@H]([C@H]2C)[C@@]35OO4)O[C@@H]2O[C@]3(C)CC[C@H]4[C@H](C)CC[C@@H]1[C@@]24OO3,Potency,[3],inactive
same,outcome,[4],inactive
CNC(=O)c1ccc(N2C(=S)N(c3ccc(C#N)c(C(F)(F)F)c3)C(=O)C23CCC3)cc1F,Potency,[3],inactive
same,outcome,[4],inactive
same,Potency,[6],inactive
same,Potency,[7],16900 nM (active)
same,Potency,[1],inactive
C[C@]12CCC(=O)C(O)=C1CC[C@@H]1[C@@H]2CC[C@]2(C)C(=O)CC[C@@H]12,Potency,[2],inactive
same,Potency,[3],inactive
same,outcome,[4],inactive
same,Potency,[5],inactive
same,Potency,[6],inactive
same,Potency,[7],inactive
same,Potency,[1],inactive
COc1ccc2c(c1OC)CN1CCc3cc4c(cc3C1C2)OCO4 (configuration not stated),Potency,[2],inactive
same,Potency,[3],inactive
same,Potency,[5],inactive
same,Potency,[6],30.9 nM (active)
same,Potency,[7],19500 nM (active)
COc1c(C)c2c(c(O)c1C/C=C(\C)CCC(=O)OCCN1CCOCC1)C(=O)OC2,Potency,[8],76.4 nM (active)
same,Potency,[1],inactive
Cc1sc2c(c1C)C(c1ccc(Cl)cc1)=N[C@@H](CC(=O)OC(C)(C)C)c1nnc(C)n1-2,Potency,[3],inactive
same,outcome,[4],inactive
same,Potency,[6],inactive
same,Potency,[7],10700 nM (active)
COc1cc2c(N3CCN(C(=O)Nc4ccc(OC(C)C)cc4)CC3)ncnc2cc1OCCCN1CCCCC1,Potency,[1],inactive
CN(C)CCN(C)CCc1ccc(Cl)c(Cl)c1,Potency,[3],inactive
same,outcome,[4],inactive
CC[N+]1(C)CCCC(OC(=O)C(O)(c2ccccc2)c2ccccc2)C1 (configuration not stated),Potency,[2],inactive
same,Potency,[3],inactive
same,Potency,[5],inactive
same,Potency,[6],2750 nM (active)
same,Potency,[7],inactive
CCOC(=O)C1(c2ccccc2)CCN(CCC(C#N)(c2ccccc2)c2ccccc2)CC1,Potency,[2],inactive
same,Potency,[3],inactive
same,Potency,[5],inactive
same,Potency,[6],1740 nM (active)
same,Potency,[7],1550 nM (active)
Cc1ccc(-c2nc3ccc(C)cn3c2CC(=O)N(C)C)cc1,Potency,[2],inactive
same,Potency,[3],inactive
same,outcome,[4],inactive
same,Potency,[5],inactive
same,Potency,[7],inactive
C=CC(=O)Nc1cc2c(Nc3ccc(F)c(Cl)c3)ncnc2cc1OCCCN1CCOCC1,Potency,[1],35500 nM (active)
Cc1ccc(-n2nc(C(C)(C)C)cc2NC(=O)Nc2ccc(OCCN3CCOCC3)c3ccccc23)cc1,Potency,[1],inactive
CC1NCCOC1c1ccccc1 (configuration not stated),Potency,[2],inactive
same,Potency,[3],inactive
same,Potency,[5],inactive
same,Potency,[7],inactive
CC(C)(N)Cc1ccc(Cl)cc1,Potency,[2],inactive
same,Potency,[3],inactive
same,Potency,[5],inactive
same,Potency,[6],6170 nM (active)
same,Potency,[7],inactive
COC(=O)Nc1nc2ccc(C(=O)c3cccs3)cc2[nH]1,Potency,[8],215 nM (active)
same,Potency,[1],inactive
